# Measured values: PubChem BioAssay (NCATS)
# Records with an inconclusive call do not appear. Entries that show only a call come without a potency. Calls of active or inactive are those of the source. Unless noted, the call rests on the fitted dose curve; in most records, active means well fitted curve in the direction sought with a large enough effect; inconclusive means small, poorly fitted or top-dose-only effect, or another doubt; inactive means no such curve, though single readings can be large; an effect the other way counts as inactive or inconclusive.
# Legend:
# [1] = NS1 protein of Zika virus - qHTS assay to identify small molecule inhibitors in human HEK 293 cells (AID 1347053); further: series mostly up to about 46 µM; nearly all actives have a fitted effect of over 55% in size
# Method in brief: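 Inhibition of NS1 expression was scored in HEK 293 cells given compound 1 h ahead of MR766 virus (MOI = 0.5). Following 24 h at 37 C, two anti-NS1 antibodies generated a TR-FRET signal, scaled between uninfected and infected controls.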
# [2] = qHTS for Inhibitors of the Functional Ribonucleoprotein Complex (vRNP) of Lassa (LASV) Arenavirus: LASV Primary Screen - GLuc reporter signal (AID 1347082; calls by dose curve; tested in HEK293 reporter line; further: series mostly up to about 57 µM; nearly all actives have a fitted effect of over 60% in size)
# [3] = qHTS for Inhibitors of the Functional Ribonucleoprotein Complex (vRNP) of Lassa (LASV) Arenavirus: Viability assay - alamar blue signal for LASV Primary Screen (AID 1347083; calls by dose curve; tested in HEK293 reporter line; further: series mostly up to about 57 µM; nearly all actives have a fitted effect of over 80% in size)
# [4] = qHTS for Inhibitors of the Functional Ribonucleoprotein Complex (vRNP) of Lymphocytic Choriomeningitis Arenaviruses (LCMV): Viability assay - alamar blue signal for LCMV Primary Screen (AID 1347085; calls by dose curve; tested in HEK293 reporter line; further: series mostly up to about 57 µM; nearly all actives have a fitted effect of over 80% in size)
# [5] = target: Nucleoprotein (Lymphocytic choriomeningitis virus (strain Armstrong)) (UniProt P09992); assay: qHTS for Inhibitors of the Functional Ribonucleoprotein Complex (vRNP) of Lymphocytic Choriomeningitis Arenaviruses (LCMV): LCMV Primary Screen - GLuc reporter signal (AID 1347086; calls by dose curve; further: series mostly up to about 57 µM; nearly all actives have a fitted effect of over 70% in size)
# Nucleoprotein (Lymphocytic choriomeningitis virus (strain Armstrong)), sequence (P09992 whole entry, looked up): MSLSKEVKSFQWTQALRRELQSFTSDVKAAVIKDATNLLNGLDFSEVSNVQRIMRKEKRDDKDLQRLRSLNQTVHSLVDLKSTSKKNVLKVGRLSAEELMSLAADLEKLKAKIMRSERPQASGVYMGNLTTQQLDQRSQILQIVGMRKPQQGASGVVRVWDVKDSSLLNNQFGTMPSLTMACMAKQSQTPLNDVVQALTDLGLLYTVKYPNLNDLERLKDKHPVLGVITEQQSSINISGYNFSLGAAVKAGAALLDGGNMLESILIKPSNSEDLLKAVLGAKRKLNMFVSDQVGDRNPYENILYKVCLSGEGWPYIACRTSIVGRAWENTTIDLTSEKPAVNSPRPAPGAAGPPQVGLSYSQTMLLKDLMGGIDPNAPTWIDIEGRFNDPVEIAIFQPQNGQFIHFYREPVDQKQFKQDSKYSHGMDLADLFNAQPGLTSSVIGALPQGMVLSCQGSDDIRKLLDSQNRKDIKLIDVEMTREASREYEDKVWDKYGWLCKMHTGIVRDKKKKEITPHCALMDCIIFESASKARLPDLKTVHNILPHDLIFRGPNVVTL
# [6] = qHTS of pediatric cancer cell lines to identify multiple opportunities for drug repurposing: Primary screen for TC32 cells (AID 1347089); further: nearly all actives have a fitted effect of over 60% in size
# Method in brief: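 A viability screen of TC32 cells was run over 48 h, with primary MIPE doses spanning 0.78 nM–46 µM and NPC doses 0.59 nM–46 µM. ATP luminescence (CellTiter-Glo) served as the read-out.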
# [7] = qHTS of pediatric cancer cell lines to identify multiple opportunities for drug repurposing: Primary screen for DAOY cells (AID 1347090); further: series mostly up to about 46 µM; nearly all actives have a fitted effect of over 55% in size
# Method in brief: (§1)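 Viability measured as metabolically active cells via CellTiter-Glo luminescence following 48 hours of compound exposure, 11-point dilutions in confirmatory testing. 500-1,000 cells/well plated 5 hours before dosing; controls were DMSO and 2.3 µM bortezomib.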
# [8] = qHTS of pediatric cancer cell lines to identify multiple opportunities for drug repurposing: Primary screen for SJ-GBM2 cells (AID 1347091)
# Method in brief: as §1
# [9] = qHTS of pediatric cancer cell lines to identify multiple opportunities for drug repurposing: Primary screen for A673 cells (AID 1347092); further: nearly all actives have a fitted effect of over 45% in size
# Method in brief: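 Titration-based qHTS on A673 cells: MIPE compounds spanned 11 points (0.78 nM to 46 µM final), NPC compounds 8 points (0.59 nM to 46 µM final). Viability after 48 h was measured by ATP luminescence.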
# [10] = qHTS of pediatric cancer cell lines to identify multiple opportunities for drug repurposing: Primary screen for SK-N-MC cells (AID 1347093); further: series mostly up to about 46 µM
# Method in brief: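 Metabolically active cells were quantified by ATP-dependent luminescence (CellTiter-Glo, 15 min at room temperature) following 48 h treatment. Cells had been plated at 500-1,000 per well and settled for 5 h beforehand.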
# [11] = qHTS of pediatric cancer cell lines to identify multiple opportunities for drug repurposing: Primary screen for BT-37 cells (AID 1347094); further: series mostly up to about 57 µM
# Method in brief: (§2)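 Plated cells (500-1,000 per well, growth media) were allowed to settle for 5 hours, treated with compound dilutions for 48 hours, then lysed with CellTiter-Glo for 15 min at room temperature before luminescence reading.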
# [12] = qHTS of pediatric cancer cell lines to identify multiple opportunities for drug repurposing: Primary screen for NB-EBc1 cells (AID 1347095)
# Method in brief: as §2
# [13] = qHTS of pediatric cancer cell lines to identify multiple opportunities for drug repurposing: Primary screen for U-2 OS cells (AID 1347096); further: nearly all actives have a fitted effect of over 50% in size
# Method in brief: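 Viability after 48 h compound treatment at 37C, 500-1,000 cells/well, read as ATP luminescence with CellTiter-Glo. Primary screens used 11-point (MIPE, 0.78 nM-46 µM) or 8-point (NPC, 0.59 nM-46 µM) final concentrations; follow-up screens used 11-point dilutions.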
# [14] = qHTS of pediatric cancer cell lines to identify multiple opportunities for drug repurposing: Primary screen for Saos-2 cells (AID 1347097); further: nearly all actives have a fitted effect of over 40% in size; further: potency means the concentration at half of the fitted maximal effect
# Method in brief: as §2
# [15] = qHTS of pediatric cancer cell lines to identify multiple opportunities for drug repurposing: Primary screen for SK-N-SH cells (AID 1347098);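 further: DMSO served as neutral control and bortezomib at 2.3 µM as positive control; nearly all actives have a fitted effect of over 65% in size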
# Method in brief: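 Cells (500-1,000/well) rested 5 h, then received compounds for 48 h; metabolically active cells were measured by CellTiter-Glo luminescence. Final concentrations spanned up to 46 µM (MIPE, 11-point) or 0.59 nM-46 µM (NPC, 8-point) in primary screens, 11-point in follow-ups.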
# [16] = qHTS of pediatric cancer cell lines to identify multiple opportunities for drug repurposing: Primary screen for NB1643 cells (AID 1347099); further: nearly all actives have a fitted effect of over 50% in size
# Method in brief: as §2
# [17] = target: T1, Tyrosine-protein phosphatase non-receptor type substrate 1 (Homo sapiens) + Leukocyte surface antigen CD47 (Homo sapiens) (UniProt P78324+Q08722); assay: CD47-SIRPalpha protein protein interaction - LANCE assay qHTS validation (AID 1347057; active means well fitted curve in the direction sought with a large enough effect in the signal ratio, with a control signal flat, not every such curve was filed as active; the % refers to the signal ratio; further: series mostly up to about 38 µM)
# T1 sequence (P78324 whole entry, looked up): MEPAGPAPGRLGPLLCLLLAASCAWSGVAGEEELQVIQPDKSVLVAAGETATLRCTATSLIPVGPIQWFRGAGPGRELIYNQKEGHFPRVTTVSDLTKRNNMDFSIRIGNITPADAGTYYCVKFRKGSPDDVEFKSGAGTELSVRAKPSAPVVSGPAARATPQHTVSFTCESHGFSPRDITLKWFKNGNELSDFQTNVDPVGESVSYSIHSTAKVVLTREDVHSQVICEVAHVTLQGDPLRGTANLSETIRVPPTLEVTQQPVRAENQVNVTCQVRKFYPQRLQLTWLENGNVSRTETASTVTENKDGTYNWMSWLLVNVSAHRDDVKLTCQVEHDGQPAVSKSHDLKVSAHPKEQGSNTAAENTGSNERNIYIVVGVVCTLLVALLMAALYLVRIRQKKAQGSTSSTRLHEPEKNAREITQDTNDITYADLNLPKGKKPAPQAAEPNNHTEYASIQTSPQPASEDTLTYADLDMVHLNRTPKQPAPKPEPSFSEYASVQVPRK
# T1 sequence (Q08722 whole entry, looked up): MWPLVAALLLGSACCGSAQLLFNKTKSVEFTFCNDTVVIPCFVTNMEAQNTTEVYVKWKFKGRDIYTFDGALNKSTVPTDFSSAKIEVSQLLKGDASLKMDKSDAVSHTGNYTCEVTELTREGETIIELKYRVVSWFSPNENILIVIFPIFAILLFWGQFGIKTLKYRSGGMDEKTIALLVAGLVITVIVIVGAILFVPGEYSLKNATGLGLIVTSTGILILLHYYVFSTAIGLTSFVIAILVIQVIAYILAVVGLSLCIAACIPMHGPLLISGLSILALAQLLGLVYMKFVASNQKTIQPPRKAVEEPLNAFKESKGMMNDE
# Method in brief: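 First, His-tagged CD47 and Eu-labelled anti-His antibody met the compound for 30 min; next, site-specifically biotinylated SIRPalpha was added for 30 min; finally streptavidin-APC was added before reading the TR-FRET ratio.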
# [18] = target: T1, Tyrosine-protein phosphatase non-receptor type substrate 1 (Homo sapiens) + Leukocyte surface antigen CD47 (Homo sapiens); assay: CD47-SIRPalpha protein protein interaction - HTRF assay qHTS validation (AID 1347058; active means well fitted curve in the direction sought with a large enough effect in the signal ratio, not every such curve was filed as active; the % refers to the signal ratio;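 further: recombinant soluble extracellular CD47 with His tag and biotinylated SIRPalpha domains; series mostly up to about 38 µM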)
# Method in brief: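 TR-FRET read (Ch1/Ch2 ratio) of soluble extracellular CD47 and Avi-biotinylated SIRPalpha domains in PBS pH 7.4 with 0.05% IGEPAL; 7-point compound titration. Sequential 30 min room-temperature steps; non-biotinylated SIRPalpha as control inhibitor.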
# [19] = target: T1, Tyrosine-protein phosphatase non-receptor type substrate 1 (Homo sapiens) + Leukocyte surface antigen CD47 (Homo sapiens); assay: CD47-SIRPalpha protein protein interaction - Alpha assay qHTS validation (AID 1347059);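 further: bead proximity luminescence from CD47 binding SIRPalpha after compound preincubation with SIRPalpha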
# Method in brief: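 Biotinylated Avi-tagged SIRPalpha (25 nM) preincubated 30 min with compound, then His-tagged CD47 (12.5 nM) added 30 min; AlphaScreen with Ni-NTA acceptor and streptavidin donor beads. PBS pH 7.4, 0.05% IGEPAL, room temperature; 7-point titrations.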
# [20] = target: Parathyroid hormone/parathyroid hormone-related peptide receptor (Homo sapiens) (UniProt Q03431); assay: qHTS for PTHR1 Agonists: Optimization Screen against the NCGC LOPAC library (AID 1347079);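 further: GloSensor cAMP luminescence in HEK-293 GP2 cells expressing human PTHR1 with IBMX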
# Parathyroid hormone/parathyroid hormone-related peptide receptor (Homo sapiens), sequence (Q03431 whole entry, looked up): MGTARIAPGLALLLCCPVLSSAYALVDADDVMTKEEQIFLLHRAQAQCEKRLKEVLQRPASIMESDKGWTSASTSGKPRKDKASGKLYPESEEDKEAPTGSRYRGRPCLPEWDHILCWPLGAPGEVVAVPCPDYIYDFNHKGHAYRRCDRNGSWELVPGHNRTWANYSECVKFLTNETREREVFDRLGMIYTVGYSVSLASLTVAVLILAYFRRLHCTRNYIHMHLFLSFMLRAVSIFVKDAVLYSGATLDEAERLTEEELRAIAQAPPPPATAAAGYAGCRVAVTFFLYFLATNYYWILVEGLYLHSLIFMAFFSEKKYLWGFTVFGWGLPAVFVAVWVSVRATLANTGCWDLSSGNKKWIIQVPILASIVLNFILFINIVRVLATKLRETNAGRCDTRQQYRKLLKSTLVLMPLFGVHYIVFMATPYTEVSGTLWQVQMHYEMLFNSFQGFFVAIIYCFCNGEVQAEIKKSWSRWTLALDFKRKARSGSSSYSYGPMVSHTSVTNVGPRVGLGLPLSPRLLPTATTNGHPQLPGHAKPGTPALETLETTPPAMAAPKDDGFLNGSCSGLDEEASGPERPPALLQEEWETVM
# Method in brief: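 Agonist readout: GloSensor cAMP luminescence, read after 15 min at room temperature. HEK-293-derived GP2 line carries PTHR1; compounds tested as a titration for 1 hr at 37C in presence of IBMX. M-PTH (1-15) served as control.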
Structure (SMILES),Potency [1],Potency [2],Potency [3],Potency [4],Potency [5],Potency [6],Potency [7],Potency [8],Potency [9],Potency [10],Potency [11],Potency [12],Potency [13],Potency [14],Potency [15],Potency [16],outcome [17],outcome [18],outcome [19],outcome [20]
CC(C)C(Br)C(=O)NC(N)=O (stereo unspecified),inactive,inactive,inactive,inactive,inactive,inactive,inactive,inactive,inactive,inactive,inactive,inactive,inactive,inactive,inactive,inactive,–,–,–,–
CCOC(=O)c1cncn1C(C)c1ccccc1 (stereo unspecified),inactive,inactive,inactive,inactive,inactive,inactive,inactive,inactive,inactive,inactive,inactive,inactive,inactive,inactive,inactive,inactive,–,–,–,–
CCNc1nc(Cl)nc(NCC)n1,inactive,inactive,inactive,inactive,inactive,inactive,inactive,inactive,inactive,inactive,inactive,inactive,inactive,–,inactive,inactive,–,–,–,–
COc1ccc(OC)c(CC(C)N)c1 (stereo unspecified),inactive,inactive,inactive,inactive,inactive,inactive,inactive,inactive,inactive,inactive,inactive,inactive,inactive,inactive,inactive,inactive,–,–,–,–
O=C1CN2CCOC2(c2ccccc2Cl)c2cc(Cl)ccc2N1 (stereo unspecified),inactive,inactive,inactive,inactive,inactive,inactive,inactive,inactive,inactive,inactive,inactive,inactive,inactive,inactive,inactive,inactive,–,–,–,–
O=C(CBr)Nc1ccc(Cl)cc1C(=O)c1ccccc1F,inactive,inactive,inactive,inactive,inactive,inactive,inactive,inactive,inactive,inactive,inactive,inactive,inactive,inactive,–,inactive,–,–,–,–
CCOC(=O)NC(C)(C)Cc1ccc(Cl)cc1,inactive,inactive,inactive,inactive,inactive,inactive,inactive,inactive,inactive,inactive,inactive,inactive,inactive,–,inactive,inactive,–,–,–,–
Nc1ccccc1C(=O)OCC(O)CO (stereo unspecified),inactive,inactive,inactive,inactive,inactive,inactive,inactive,inactive,inactive,inactive,inactive,inactive,inactive,inactive,inactive,inactive,–,–,–,–
CC(C(O)c1ccccc1)N(C)C/C=C/c1ccccc1 (stereo unspecified),inactive,inactive,inactive,inactive,inactive,inactive,inactive,inactive,inactive,inactive,inactive,inactive,inactive,inactive,–,inactive,–,–,–,–
NC(=O)CN1CCCC1=O,inactive,inactive,inactive,inactive,inactive,inactive,–,inactive,inactive,inactive,inactive,inactive,inactive,inactive,inactive,inactive,inactive,inactive,inactive,inactive
CN(C)CCc1c[nH]c2ccccc12,inactive,inactive,inactive,inactive,inactive,inactive,inactive,inactive,inactive,inactive,inactive,inactive,inactive,inactive,inactive,inactive,–,–,–,–
COc1ccc(C(=O)N2CCCC2=O)cc1,inactive,inactive,inactive,inactive,inactive,inactive,inactive,inactive,inactive,–,inactive,inactive,–,inactive,inactive,inactive,inactive,inactive,inactive,inactive
Cc1cccc(Cc2cnc[nH]2)c1C,inactive,inactive,inactive,inactive,inactive,inactive,inactive,inactive,inactive,inactive,inactive,inactive,inactive,29.9 µM (active),inactive,inactive,–,–,–,–
C[C@H]1CNCCc2ccc(Cl)cc21,inactive,inactive,inactive,inactive,inactive,inactive,inactive,inactive,inactive,inactive,inactive,inactive,inactive,inactive,inactive,inactive,–,–,–,–
O=C(CCCN1CCC(n2c(=O)[nH]c3ccccc32)CC1)c1ccc(F)cc1,inactive,inactive,inactive,inactive,inactive,inactive,inactive,inactive,inactive,inactive,inactive,inactive,inactive,inactive,inactive,inactive,–,–,–,–
CCOC(=O)NC(O)C(Cl)(Cl)Cl (stereo unspecified),inactive,inactive,inactive,inactive,inactive,inactive,inactive,inactive,inactive,inactive,inactive,inactive,inactive,–,inactive,inactive,–,–,–,–
